# Measurements reported in the supplement of paper PMC10338343.
# ± gives the standard deviation.
# Tests used:
# [1] = system: MILI (PIWIL2) piRISC loaded with L1MC piRNA (26 nt); test: pre-steady-state target cleavage rate (min^-1); guide: L1MC piRNA 5'p-UAACUAAAUACUAUGCAAGCUGUAGG; higher = faster piRNA-guided slicing of the target
# How it was run: (§1)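 Cleave-'n-Seq reactions paired 0.1 nM transcribed, DNA-blocked target RNA library with 1 nM active affinity-purified piRISC holding one synthetic guide, plus or minus 500 nM GTSF1 partner protein, in HEPES–potassium acetate buffer at 33 °C for 0–8 or 0–960 min. After sequencing of uncleaved targets and normalisation to depth and weakly complementary targets, the pre-steady-state cleavage rate was taken from a burst-and-steady-state fit. Three trials were pooled, and k3 was capped at 0.0001 min^-1.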
# [2] = system: EfPiwi piRISC loaded with L1MC piRNA (26 nt); test: pre-steady-state target cleavage rate (min^-1); auxiliary factor: 500 nM Ephydatia muelleri Gtsf1; guide: L1MC piRNA 5'p-UAACUAAAUACUAUGCAAGCUGUAGG; MIWI and MILI are mouse PIWI proteins and EfPiwi is from a freshwater sponge; tags in brackets are library labels; higher = faster piRNA-guided slicing of the target
# How it was run: as §1
# [3] = auxiliary factor: 500 nM mouse GTSF1
# [4] = auxiliary factor: none (no GTSF1)
Sequence,"pre-steady-state target cleavage rate [1, 3]","pre-steady-state target cleavage rate [1, 4]",pre-steady-state target cleavage rate [2]
UCCUGGAUCAGCUGGCAUAGUAUUUAGUUA,0.253 ± 0.023,0.00736 ± 0.0024,0.0104 ± 0.0026
UCCUCGUACAGCUUGCAUAGUAUUUUGUUA,0.143 ± 0.016,0.00289 ± 0.0028,0.007 ± 0.0031
UCCUGCUACAGCUUGCAUUGUAAUUAGUUA,0.201 ± 0.024,0.00494 ± 0.0018,0.00519 ± 0.0025
UCCUGCUACAGCUUCCAUUGUAUUUAGUUA,0.157 ± 0.029,0.00322 ± 0.0022,0.00266 ± 0.0018
UCCUGGUAGAGCUUGCAUAGUAAUUAGUUA,0.177 ± 0.021,0.00729 ± 0.0024,0.00406 ± 0.0024
UCCUGGAUCAGCUUGCAUAGUAUUUAGUCA,0.285 ± 0.019,0.0107 ± 0.0027,0.0102 ± 0.0044
UCCUGGAUGUCCGUUGCAUAGUAUUUAGUUA,0.0604 ± 0.018,0.008 ± 0.0033,0.00412 ± 0.0033
UCCUGGAUCAGCCUGCAUAGUAUUUAGUUA,0.244 ± 0.026,0.0068 ± 0.0031,0.0209 ± 0.006
UCCUCCUACAGGUUGCAUAGUAUUAAGUUA,0.212 ± 0.027,0.00545 ± 0.0022,0.00576 ± 0.0023
UCCUGGAACAGCUUGCAUAGUAGUUAGUUA,0.138 ± 0.018,0.00378 ± 0.0026,0.00926 ± 0.0027
UCCUCCUUCAGCUUGCAUAGUAUUAAGUUA,0.155 ± 0.022,0.00246 ± 0.0023,0.00716 ± 0.0031
UCCUGCUACAGAUUGCAUAGUAUUUAGUUA,0.299 ± 0.015,0.0107 ± 0.0034,0.0138 ± 0.0034
UCCUGGUACAGCUUGCAUAGUAUUUUAGUUA,0.183 ± 0.021,0.0144 ± 0.0062,0.00849 ± 0.0042
UCCUCCUACAGCUCGCAUAGUAUUUAGUUA,0.288 ± 0.019,0.0109 ± 0.0027,0.0845 ± 0.019
UCCUGCUACAGCUUGCAUGUAUUUAGUUA,0.104 ± 0.02,0.00362 ± 0.0023,0.00438 ± 0.0028
UCCUGCUUCAGCUUGCAUAGUAAUUAGUUA,0.253 ± 0.022,0.00622 ± 0.0021,0.00863 ± 0.003
UCCUGGAUGAGCUUGCAUGGUAUUUAGUUA,0.195 ± 0.023,0.017 ± 0.0046,0.0127 ± 0.0045
UCCUGGUAGAGCUUGCAUAGUAUUUUGUUA,0.143 ± 0.03,0.00365 ± 0.003,0.00292 ± 0.0029
UCCUCCUACAGCUAGCAAAGUAUUUAGUUA,0.138 ± 0.014,0.00428 ± 0.0022,0.0276 ± 0.0094
UCCUGCUACACCAUGCAUAGUAUUUAGUUA,0.223 ± 0.015,0.00794 ± 0.0027,0.00582 ± 0.003
UCCUCCAACAGCUUGCAUACUAUUUAGUUA,0.0905 ± 0.012,0.00321 ± 0.0025,0.00961 ± 0.0032
UCCUCCUACAGCUUCCAAAGUAUUUAGUUA,0.13 ± 0.019,0.0037 ± 0.0022,0.00527 ± 0.0019
UCCUGGAUCAGCUAGCAUAGUAUUUAGUUA,0.236 ± 0.012,0.00845 ± 0.0024,0.0313 ± 0.009
UCCUGGUACAGCUUGCAUAGUAUUAAGUUA,0.252 ± 0.041,0.00423 ± 0.0038,0.00521 ± 0.0021
UCCUGGUACACGCUUGCAUAGUAUUUAGUUA,0.167 ± 0.046,0.0158 ± 0.0071,0.00613 ± 0.0031
UCCUCCUACAGCAUGCAUAGUAUAUAGUUA,0.243 ± 0.021,0.00579 ± 0.0023,0.00519 ± 0.0032

Sequence,"pre-steady-state target cleavage rate [1, 3]","pre-steady-state target cleavage rate [1, 4]",pre-steady-state target cleavage rate [2]
UCCUGGUACAGCAAGCAUAGUAUUUAGUUA,0.232 ± 0.018,0.00852 ± 0.0027,0.00653 ± 0.0021
UCCUGGAACAGGAUGCAUAGUAUUUAGUAA,0.221 ± 0.021,0.00369 ± 0.0022,0.0055 ± 0.0028
UCCUGGAACAGGCUUGCAUAGUAUUUAGUUA,0.219 ± 0.019,0.0094 ± 0.0029,0.0145 ± 0.0037
UCCUGGUACAGCUUGUCAUAGUAUUUAGUUA,0.19 ± 0.018,0.0068 ± 0.003,0.00651 ± 0.0024
UCCUCCUACAGCUUGCAUAGUACUUUAGUUA,0.216 ± 0.017,0.00628 ± 0.0027,0.0115 ± 0.0051
UCCUCCUUCAGCUUGCAUAGUAUUUAGUUA,0.297 ± 0.019,0.0116 ± 0.0026,0.158 ± 0.041
UCCUGGUACAGCUUGCAUAGUAUUCUAGUUA,0.353 ± 0.088,0.00551 ± 0.0045,0.0044 ± 0.003
UCCUGGAUCUGCUUGCAUAGUAUUUAGUUA,0.229 ± 0.016,0.00944 ± 0.002,0.116 ± 0.023
UCCUGCUACAGCUUGCAGAGUAUUUAGUUA,0.27 ± 0.028,0.00514 ± 0.002,0.006 ± 0.0022
UCCUGGUACAGCUUGCAUAGUAUAUUGUUA,0.146 ± 0.042,0.00411 ± 0.0035,0.00333 ± 0.0026
UCCUCCUACAGCUAGCAUAGUAUUUAGUAA,0.199 ± 0.023,0.00331 ± 0.0021,0.005 ± 0.0022
UCCUGCUAGUCCUUGCAUAGUAUUUAGUUA,0.0977 ± 0.016,0.00689 ± 0.0019,0.00428 ± 0.0023
UCCUGGUACAGCUUGCAUAGUACUUUAGUUA,0.147 ± 0.024,0.00705 ± 0.0032,0.00549 ± 0.0027
UCCUCCUACGCUUGCAUAGUAUUUAGUUA,0.301 ± 0.013,0.0071 ± 0.0018,0.0821 ± 0.021
UCCUGCUACAGCUAGCAUAGUAUUUAGUUA,0.354 ± 0.027,0.00624 ± 0.0029,0.0287 ± 0.0081
UCCUGCUACAGCUUGCAUAGUAUUUAGUCUA,0.116 ± 0.02,0.00343 ± 0.0029,0.00636 ± 0.0024
UCCUGGAUGAGCUUCAUAGUAUUUAGUUA,0.0977 ± 0.012,0.00515 ± 0.002,0.00394 ± 0.0033
UCCUGCUACAGCUUGCAUAGUGUUUAGUUA,0.197 ± 0.02,0.00436 ± 0.0027,0.0065 ± 0.0019
UCCUGCUAACAGCUUGCAUAGUAUUUAGUUA,0.307 ± 0.033,0.00599 ± 0.0032,0.0114 ± 0.0038
UCCUGGUACAGCAUGCAUAGUAUUUAGAUA,0.137 ± 0.025,0.00437 ± 0.0029,0.00412 ± 0.0025
UCCUCCUAACAGCUUGCAUAGUAUUUAGUUA,0.213 ± 0.018,0.0084 ± 0.0021,0.0133 ± 0.0051
UCCUGGAUCAGCUUGCAUAGUAUUUAGUA,0.263 ± 0.019,0.00426 ± 0.0027,0.00808 ± 0.0034
UCCUGCUACAGCUUGAUAGUAUUUAGUUA,0.133 ± 0.017,0.00396 ± 0.0021,0.00658 ± 0.0031
UCCUGGAUCAGCUUGCAUAGUAAUUUAGUUA,0.162 ± 0.018,0.00701 ± 0.0022,0.00371 ± 0.0025
UCCUGGAACAGCUUGCAUAGUAUCUAGUUA,0.213 ± 0.03,0.00512 ± 0.0024,0.0068 ± 0.0027
